# Test results as given in PubChem BioAssay.
# Activity calls are given as the source filed them.
# Columns and labels:
# [1] = test system: Human papillomavirus type 1a protein E7 (residues 44-93); assay: HPV1a E7 fragment binders on microarrays, primary screen, biochemical, small-molecule microarray, residues 44-93, 635 nm fluorescence (AID 1108); conditions: small-molecule microarray binding, fluorescence 635 nm; higher = more signal;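 further: E7 fragment applied at 1 µg/mL in TBST for 1 h at 4 C; score combines spot fluorescence with its signal to noise ratio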
# [2] = modulators of HCV replicon luciferase signal, primary screen, HCV replication inhibitor project, Huh7 cells, luciferase reporter (AID 1109); conditions: 48 h, higher = more signal;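 further: huh7 hepatoma cells harbouring a luciferase neomycin HCV replicon reporter; luciferase luminescence as measure of HCV replicon replication; test concentration not given here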
# [3] = target: Left-right determination factor 2 (Homo sapiens) (UniProt O00292); assay: LEFTY2 binders on small-molecule microarrays, primary screen, biochemical, small-molecule microarray, 635 nm fluorescence scan (AID 1110); conditions: LEFTY2 binding, higher = more signal
# Left-right determination factor 2 (Homo sapiens), sequence (O00292 whole entry, looked up): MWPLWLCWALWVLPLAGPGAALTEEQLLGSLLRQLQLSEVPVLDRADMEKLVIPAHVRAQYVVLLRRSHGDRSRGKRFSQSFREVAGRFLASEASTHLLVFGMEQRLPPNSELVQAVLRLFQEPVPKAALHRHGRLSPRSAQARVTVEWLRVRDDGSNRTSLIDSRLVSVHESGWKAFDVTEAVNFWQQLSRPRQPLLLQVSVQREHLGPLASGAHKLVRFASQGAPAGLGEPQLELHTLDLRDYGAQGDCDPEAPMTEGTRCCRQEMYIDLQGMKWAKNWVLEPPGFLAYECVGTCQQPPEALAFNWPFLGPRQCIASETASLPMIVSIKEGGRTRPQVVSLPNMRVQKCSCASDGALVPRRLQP
# [4] = target: Calmodulin-1 (Homo sapiens) (UniProt P0DP23); assay: CALM1 binders on microarrays, EGTA buffer, profiling panel, biochemical, small-molecule microarray, Cy5-labelled CALM1 (AID 1111); conditions: Cy5-CALM1 binding fluorescence, higher = more signal;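 further: labelled calmodulin applied in Tris saline Tween buffer holding calcium plus EGTA and DTT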
# [5] = target: Calmodulin-1 (Homo sapiens) (UniProt P0DP23); assay: calcium-bound CALM1 binders on microarrays, profiling panel, artefact control for SMM control-protein annotation, biochemical, small-molecule microarray, Cy5-labelled CALM1, plus calcium (AID 1112); conditions: Cy5-CALM1 binding fluorescence, higher = more signal;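 further: score merges spot fluorescence with signal to noise from triplicate slides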
# [6] = small-molecule microarray binders of probe aWnt5a, primary screen, biochemical, biotinylated probe, 635/667 nm fluorescence (AID 1113); conditions: higher = more signal;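 further: score merges 667 nm fluorescence intensity with signal-to-noise per printed feature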
# [7] = small-molecule microarray binders of probe aShh, primary screen, biochemical, biotinylated probe, 635/667 nm fluorescence (AID 1114); conditions: higher = more signal;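 further: probe is biotin-labelled aShh protein from a stem cell growth factor screen; measures binding of labelled protein to compounds printed on the slide; score merges feature fluorescence at 667 nm with signal-to-noise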
# [8] = small-molecule microarray binders of probe aNog, primary screen, biochemical, biotinylated probe, 635/667 nm fluorescence (AID 1115); conditions: higher = more signal;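 further: probe is biotinylated aNog protein used at 0.15 µg/mL for 1 h at 4 C; z-score combines 667 nm fluorescence of each spot with its signal to noise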
# [9] = target: Torsin-1A-interacting protein 1 (Homo sapiens) (UniProt Q5JTV8); assay: LAP1 binders from COS7 cell lysate, primary screen, small-molecule microarray, 635/667 nm fluorescence (AID 1116); conditions: COS7-hLAP1 lysate binding, 635 nm fluorescence, higher = more signal
# Torsin-1A-interacting protein 1 (Homo sapiens), sequence (Q5JTV8 whole entry, looked up): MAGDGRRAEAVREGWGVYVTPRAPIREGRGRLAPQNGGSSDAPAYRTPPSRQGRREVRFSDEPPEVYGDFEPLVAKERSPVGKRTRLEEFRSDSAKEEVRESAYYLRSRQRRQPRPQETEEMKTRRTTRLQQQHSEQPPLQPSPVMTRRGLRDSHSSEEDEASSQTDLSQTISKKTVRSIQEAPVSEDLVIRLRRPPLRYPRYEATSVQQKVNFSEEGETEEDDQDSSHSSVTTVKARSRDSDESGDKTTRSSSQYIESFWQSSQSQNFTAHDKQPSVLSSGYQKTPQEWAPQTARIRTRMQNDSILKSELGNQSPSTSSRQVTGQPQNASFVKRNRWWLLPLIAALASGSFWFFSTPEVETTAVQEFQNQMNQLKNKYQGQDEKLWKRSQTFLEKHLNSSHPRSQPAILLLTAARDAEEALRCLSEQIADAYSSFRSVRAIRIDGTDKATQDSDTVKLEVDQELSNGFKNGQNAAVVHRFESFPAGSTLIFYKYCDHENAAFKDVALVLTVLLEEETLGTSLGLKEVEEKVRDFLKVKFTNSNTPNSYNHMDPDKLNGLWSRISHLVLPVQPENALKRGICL
# [10] = target: Alpha-bungarotoxin (Bungarus multicinctus) (UniProt P60615); assay: alpha-bungarotoxin binders on microarray, profiling panel, artefact control for SMM control protein annotation, biochemical, small-molecule microarray, Alexa647 label, 635/667 nm fluorescence (AID 1117); conditions: alpha-BTX-A647 binding fluorescence, higher = more signal
# Alpha-bungarotoxin (Bungarus multicinctus), sequence (P60615 whole entry, looked up): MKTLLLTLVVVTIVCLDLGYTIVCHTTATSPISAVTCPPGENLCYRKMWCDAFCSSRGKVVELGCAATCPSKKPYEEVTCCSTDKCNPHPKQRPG
# Albumin (Bos taurus) = Albumin (Bos taurus) (UniProt P02769); assay: bovine serum albumin binders on microarray, profiling panel, artefact control for SMM control protein annotation, biochemical, small-molecule microarray, Alexa647 label, 635/667 nm fluorescence (AID 1118); conditions: BSA-A647 binding, fluorescence 635 nm, higher = more signal;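 further: score merges 667 nm emission intensity and signal-to-noise per printed compound spot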
# Albumin (Bos taurus), sequence (P02769 whole entry, looked up): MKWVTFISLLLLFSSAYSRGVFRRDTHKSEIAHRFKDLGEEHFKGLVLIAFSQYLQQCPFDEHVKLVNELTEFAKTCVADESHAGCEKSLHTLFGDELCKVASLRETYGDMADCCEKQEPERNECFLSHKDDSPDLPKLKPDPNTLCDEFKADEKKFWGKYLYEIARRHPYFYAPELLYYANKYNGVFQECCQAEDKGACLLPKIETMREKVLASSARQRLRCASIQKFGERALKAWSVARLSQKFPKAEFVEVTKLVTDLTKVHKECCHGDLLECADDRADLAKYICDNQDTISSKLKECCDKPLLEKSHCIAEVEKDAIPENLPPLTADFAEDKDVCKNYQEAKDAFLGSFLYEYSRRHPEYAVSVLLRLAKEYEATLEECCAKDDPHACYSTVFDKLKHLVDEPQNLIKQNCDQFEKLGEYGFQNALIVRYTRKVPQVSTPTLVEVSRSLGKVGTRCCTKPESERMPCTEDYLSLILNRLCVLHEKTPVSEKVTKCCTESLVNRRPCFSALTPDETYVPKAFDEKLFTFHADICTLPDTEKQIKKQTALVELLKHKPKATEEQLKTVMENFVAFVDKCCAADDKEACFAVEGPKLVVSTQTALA
# [11] = small-molecule microarray binders of probe aXIP, primary screen, biochemical, NeuroSMM set, 635/667 nm fluorescence (AID 1119); conditions: higher = more signal, called active from +8 up or from −8 down;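 further: probe is the protein aXip251-270 applied at 1 µg/mL to compound-printed slides; binding of probe to printed compounds measured as 667 nm fluorescence plus signal to noise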
# [12] = small-molecule binders of probe aNOTCH3, primary screen, biochemical, small-molecule microarray, 635/667 nm fluorescence (AID 1120); conditions: higher = more signal;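 further: probe is a biotin-tagged antibody raised against NOTCH3 rather than NOTCH3 protein; score merges spot fluorescence near 667 nm with spot signal to noise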
# [13] = small-molecule binders of probe aNOTCH2, primary screen, biochemical, small-molecule microarray, 635/667 nm fluorescence (AID 1121); conditions: higher = more signal;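 further: score merges feature fluorescence read at 667 nm with its signal to noise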
# [14] = target: Carbonic anhydrase 2 (Homo sapiens) (UniProt P00918); assay: CAII small-molecule binders, profiling panel, biochemical, small-molecule microarray, Alexa647-labelled CAII (AID 1122); conditions: CAII-A647 binding fluorescence, higher = more signal
# [15] = COS7 lysate on small-molecule microarray, probe aHis, 635 nm (AID 1123); conditions: COS7 cell lysate, fluorescence, higher = more signal;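 further: z-score combines 667nm fluorescence intensity with signal-to-noise per printed compound spot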
# [16] = compound binding in COS7 lysate, probe aLAP1, primary screen, cell lysate, small-molecule microarray (AID 1124); conditions: probe aLAP1, fluorescence, higher = more signal;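 further: lysate comes from COS7 cells expressing LAP1 and is applied at 0.3 µg/mL; score merges spot fluorescence near 667 nm with signal-to-noise over triplicate slides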
# Sam68 (KHDRBS1) = assay: Sam68 small-molecule binders, primary screen, biochemical, small-molecule microarray, 635 nm fluorescence (AID 1125); conditions: small-molecule microarray binding, higher = more signal;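 further: score merges 667 nm channel intensity with signal to noise over triplicate slides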
# [17] = test system: Chordin-like protein 2 (CHRDL2); assay: CHRDL2 small-molecule binders, primary screen, biochemical, small-molecule microarray, 635 nm fluorescence (AID 1126); conditions: small-molecule microarray binding, fluorescence 635 nm; higher = more signal;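 further: printed compound slides probed with Chrdl2 protein at 4 µg/mL for 1 h at 4 C; score merges 667 nm emission intensity with signal to noise over three replicate slides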
# [18] = target: Concanavalin-A (Canavalia ensiformis) (UniProt P02866); assay: ConA small-molecule binders, primary screen, artefact control for SMM control protein annotation, biochemical, small-molecule microarray, Alexa647 label, 635 nm (AID 1127); conditions: ConA-A647 binding fluorescence, higher = more signal;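 further: z combines 667 nm emission intensity with signal-to-noise across three replicate slides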
# Concanavalin-A (Canavalia ensiformis), sequence (P02866 whole entry, looked up): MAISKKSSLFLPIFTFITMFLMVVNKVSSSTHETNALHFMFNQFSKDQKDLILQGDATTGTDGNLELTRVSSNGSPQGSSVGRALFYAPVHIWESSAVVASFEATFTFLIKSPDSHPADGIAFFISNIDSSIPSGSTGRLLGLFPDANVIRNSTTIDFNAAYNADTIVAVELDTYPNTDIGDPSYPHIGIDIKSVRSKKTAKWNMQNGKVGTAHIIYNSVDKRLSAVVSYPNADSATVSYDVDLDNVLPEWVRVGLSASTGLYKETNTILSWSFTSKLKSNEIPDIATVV
SMILES,composite z-score [1],z-score [2],composite z-score [3],composite z-score [4],composite z-score [5],composite z-score [6],composite z-score [7],composite z-score [8],composite z-score [9],composite z-score [10],composite z-score (Albumin (Bos taurus)),composite Z-score [11],composite z-score [12],composite z-score [13],composite z-score [14],composite z-score [15],composite z-score [16],composite z-score (Sam68 (KHDRBS1)),composite z-score [17],composite z-score [18]
C=C(CCCC)/C(=C/C[C@@H](OC(=O)c1ccncc1)c1ccccc1OCCO)c1cnc2ccccc2c1,1.33,-2.77,0.845,0.616,-0.759,0.16,-0.0849,-0.218,1.92,1.35,0.459,-0.869 (inactive),0.28,-0.105,0.719,0.457,0.603,1.3,0.924,1.07
CC(C)C(CO)N1C(=O)[C@@H]2C3C(=O)OCCC/C=C\[C@H]3OC23C=CCN(C(C)(C)C)C(=O)[C@@H]13 (stereo not given in full),-0.0297,-0.57,-0.383,-0.903,-0.804,-0.124,0.0141,-0.368,-0.24,-1.54,-0.632,-0.115 (inactive),-0.304,-0.156,0.815,-0.12,-0.281,-0.142,-0.438,-1.47
Cc1cc(C)c(C(O)C2C=CC3C(=O)NC(=O)C3N2Nc2ccc(Cl)cc2Cl)c(C)c1 (stereo not given),1.4,-0.293,0.105,2.18,0.954,0.0489,0.171,1.92,1.78,1,0.961,0.234 (inactive),0.396,-0.0125,0.575,2.94,0.772,1.1,-0.48,1.09
O=C1NC(=O)C2C1C=CC(C(O)c1ccco1)N2Nc1ccccn1 (stereo not given),-0.45,0.314,-0.111,-0.334,-0.0734,-0.2,0.111,-0.295,0.38,0.0104,-0.176,0.0674 (inactive),-0.133,-0.0567,0.713,0.0264,0.861,0.14,0.146,-0.0501
CCOC(=O)[C@H]1[C@@H]2C(=O)N3CCC[C@H]3[C@H](O[Si](C(C)C)(C(C)C)C(C)C)[C@H]2C=C2CCN(S(=O)(=O)c3ccc(C)cc3)C[C@H]21,1.28,-3.6,0.637,0.791,-0.185,-0.0379,0.0815,-0.709,0.694,0.962,0.603,0.156 (inactive),0.0208,-0.112,0.481,1.15,0.171,1.3,0.484,1.12
O=C1C=C(c2ccccc2)C(=O)c2ccc([C@H]3Oc4ccccc4S(=O)(=O)N4CCC[C@@H]34)cc21,-1.08,-4.28,-0.272,-0.623,-0.351,-0.172,-0.117,-0.23,-0.239,-0.0257,-0.878,0.159 (inactive),-0.185,-0.161,-0.48,-0.811,-0.534,-1.05,0.594,-0.388
C=C(/C(=C/C[C@H](OC(C)=O)c1cccc(OCCO)c1)c1cnc2ccccc2c1)C(C)C,1.05,-2.31,0.524,-0.309,-0.502,-0.118,-0.264,0.0811,0.235,1.19,0.195,0.896 (inactive),0.0701,-0.0859,0.547,0.276,-0.313,0.615,1.05,0.689
O=C1O[C@H](c2ccccc2)[C@H](c2ccccc2)N2[C@H]1[C@@H](C(=O)NC[C@H](O)c1ccccc1)[C@]1(C(=O)Nc3ccc(C#CCCO)cc31)[C@H]2c1ccc(OCCO)cc1,1.1,-1.32,-0.312,1.1,0.547,-0.0758,0.241,0.509,0.213,1.16,0.834,0.182 (inactive),0.0311,-0.0666,0.627,1.7,-0.0479,1.29,-0.327,1.08
